Laboratory results reported in the supplement of paper PMC13380429.
Values without a mark were called inactive.

Each compound was assayed on Vero E6 infected with SARS-CoV-2 (assay: inhibition of SARS-CoV-2 cytopathic effect; higher = more antiviral protection, active = above 15). Conditions: 1 nM; 48 h.

| SMILES | inhibition of SARS-CoV-2 cytopathic effect |
| --- | --- |
| O=C1NC(=O)C(c2ccccc2)(c2ccccc2)N1 [phenytoin] | -2.48% |
| CC(=O)Nc1ncc([N+](=O)[O-])s1 [nithiamide] | -2.44% |
| C[C@H](N)Cc1cccc(O)c1 [gepefrine] | 1.14% |
| Fc1ccc(C(c2ccc(F)cc2)N2CCN(C/C=C/c3ccccc3)CC2)cc1 [flunarizine] | -1.77% |
| O=c1cc(-c2ccc(O)cc2)oc2cc(O)cc(O)c12 [apigenin] | -2.83% |
| CCCCCCCCCCCCCCCCCC(=O)OCC(O)CO (stereo not given) [monostearin] | 3.45% |
| C[C@]12CC[C@H]3[C@@H](CC[C@]4(O)C[C@@H](O)CC[C@]34C=O)[C@@]1(O)CC[C@@H]2C1=CC(=O)OC1 [K-strophanthidin] | 0.01% |
| Nc1nc2c(ccc3ccccc32)s1 | -0.98% |
| CCCCOc1ccc(OCCCN2CCOCC2)cc1 [pramoxine] | -3.87% |
| CC1CC(OC(=O)C(O)c2ccccc2)CC(C)(C)C1 (stereo not given) [cyclandelate] | -0.8% |
| Cc1c[nH]c2ncnc(N3CCC(CN)(C(=O)Nc4cccc(OC(=O)N(C)C)c4)CC3)c12 | -0.02% |
| CCCCCCCCNC(=O)/C(C#N)=C/c1cn(CCCN(C)C)c2ccccc12 [dynole-34-2] | 5.01% |
| C=C1/C(=C\C=C2/CCC[C@]3(C)[C@@H]([C@H](C)OCCC(C)(C)O)CC[C@@H]23)C[C@@H](O)C[C@@H]1O [maxacalcitol] | 1.71% |
| COc1ccc(-c2oc3cc(OC)ccc3c2C(=O)c2ccc(C#N)cc2)cc1 | -2.41% |
| CC1(C)CCC2=C(O1)c1ccccc1C(=O)C2=O [beta-lapachone] | -0.31% |
| CCCCCCCCCCCCCCCCO [1-hexadecanol] | -1.82% |
| CC(=O)OC[C@H]1O[C@@](COC(C)=O)(O[C@H]2O[C@H](COC(C)=O)[C@@H](OC(C)=O)[C@H](OC(C)=O)[C@H]2OC(C)=O)[C@@H](OC(C)=O)[C@@H]1OC(C)=O [sucrose-octaacetate] | 0.66% |
| CCC(=O)OCN1C(=O)C=CC1=O | -0.55% |
| N=C(N)NC(=O)c1cnccn1 [pyrazinoylguanidine] | 0.04% |
| C[C@@H](O)[C@H]1C(=O)N2C(C(=O)O)=C(SCCNC=N)C[C@H]12 [imipenem] | 2.08% |

| SMILES | inhibition of SARS-CoV-2 cytopathic effect |
| --- | --- |
| COc1ccc(-n2c(SCCCN3C(=O)c4cccc5cccc(c45)C3=O)nnc2-c2ccncc2)cc1 | -0.26% |
| Cc1nn(C)c2c1C(c1ccc(C(F)(F)F)cc1)C(C#N)=C(N)O2 (stereo not given) | -1.05% |
| COc1cc(NC(=O)Nc2cccc(CNC(=O)O[C@H]3CCOC3)c2)ccc1-c1cnco1 [merimepodib] | 0.31% |
| O=C(CC12CC3CC(CC(C3)C1)C2)Nc1cccc2nc(NCCNCCO)ccc12 | 3.46% |
| N[C@@H](CSS(=O)(=O)O)C(=O)O [S-sulfo-L-cysteine] | -0.33% |
| CN1CCN(C(=O)O[C@H]2c3nccnc3C(=O)N2c2ccc(Cl)cn2)CC1 | 0.72% |
| Cc1cc2ncc(C(=O)NCC(C)(C)NCC(=O)N3CCC[C@H]3C#N)cn2n1 [anagliptin] | -0.17% |
| Cn1cc([S+](C)[O-])c(=O)c2ccc(F)cc21 (stereo not given) [flosequinan] | -1.94% |
| O=C(Cn1ccnc1[N+](=O)[O-])NCCO [etanidazole] | 0.32% |
| C=CC[N+]1([C@H]2C[C@H]3[C@@H]4CC[C@H]5C[C@H](O)[C@@H](N6CCOCC6)C[C@]5(C)[C@H]4CC[C@]3(C)[C@H]2OC(C)=O)CCCC1 | -0.55% |
| CCC1=C[C@@H]2CN3CCc4c([nH]c5ccccc45)[C@@](C(=O)OC)(C2)[C@@H]13 [catharanthine] | 0.42% |
| Cc1c(Cl)c(C)[n+]([O-])c(Cl)c1-c1noc(-c2cc(O)c(O)c([N+](=O)[O-])c2)n1 [opicapone] | 2.55% |
| CC1(C)C(=O)NC2=C1C(=O)C(=O)c1ccccc12 | 0.25% |
| CC(NCCc1ccc(O)cc1)C(O)c1ccc(O)cc1 (stereo not given) [ritodrine] | 0.34% |
| N=C(N)SCCc1ccc(OCc2ccc([N+](=O)[O-])cc2)cc1 | 1.92% |
| COc1ccc2c(c1)C(=O)N(CCc1ccc(S(=O)(=O)NC(=O)NC3CCCCC3)cc1)C(=O)C2(C)C [gliquidone] | -1.78% |
| CSc1ccccc1OCC(O)CNC(C)C (stereo not given) [tiprenolol] | -1.52% |
| C[C@H]1[C@H](C)CC[C@]2(C(=O)O)CC[C@]3(C)C(=CC[C@@H]4[C@@]5(C)C[C@@H](O)[C@H](O)[C@@](C)(CO)[C@@H]5CC[C@]43C)[C@H]12 [asiatic-acid] | -2.75% |
| C=C[C@@]1(C)CC(=O)[C@]2(O)[C@@]3(C)[C@@H](O)CCC(C)(C)[C@@H]3[C@H](OC(=O)CCN(C)C)[C@H](OC(C)=O)[C@@]2(C)O1 [colforsin-daproate] | 0.4% |
| Cc1cc(NC(=O)NCCN2CCC(O)(Cc3ccccc3)CC2)c2ccccc2n1 [palosuran] | -0.45% |
